According to PubChem BioAssay AID2551 (National Center for Advancing Translational Sciences (NCATS), 2010):
In all, about 310,000 compounds went through this assay and about 17,000 (5.5%) were called active. About 11% were inconclusive and are not listed. The call rests on the fitted dose curve; in most records, active means well fitted inhibition curve with a large enough effect; inconclusive means small, poorly fitted or top-dose-only effect, or effect the other way; inactive means no such curve, though single readings can be large or run the other way. For the sample, actives were picked, then their nearest neighbours and some compounds at random.

target: Nuclear receptor ROR-gamma (Mus musculus) (UniProt P51450); assay: qHTS for inhibitors of ROR gamma transcriptional activity; conditions: Drosophila S2 Gal4-RORgamma UAS-luciferase reporter, 20 h; series mostly up to 53.6 µM; activity change, negative = inhibition: at the top concentration; further: nearly all actives have a fitted effect of over 60% in size
Sequence (P51450 whole entry, looked up, the tested form may be a part): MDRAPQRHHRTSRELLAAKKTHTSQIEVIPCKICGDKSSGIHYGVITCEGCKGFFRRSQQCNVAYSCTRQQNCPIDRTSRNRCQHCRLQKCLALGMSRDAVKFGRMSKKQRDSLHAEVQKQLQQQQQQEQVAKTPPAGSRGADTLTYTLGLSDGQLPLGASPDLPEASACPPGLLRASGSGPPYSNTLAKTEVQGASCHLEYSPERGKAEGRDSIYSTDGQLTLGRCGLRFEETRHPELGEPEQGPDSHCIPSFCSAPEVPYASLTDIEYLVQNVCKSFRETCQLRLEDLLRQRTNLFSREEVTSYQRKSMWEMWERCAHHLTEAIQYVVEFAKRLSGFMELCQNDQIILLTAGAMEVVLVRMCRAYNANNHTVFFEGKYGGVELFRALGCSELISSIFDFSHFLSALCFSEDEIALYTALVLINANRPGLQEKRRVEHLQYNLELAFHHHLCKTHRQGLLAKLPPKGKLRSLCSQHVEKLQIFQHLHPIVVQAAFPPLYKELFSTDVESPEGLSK
Outline: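 Luminescence from a UAS-regulated Photinus luciferase reporter in stably transfected Drosophila Schneider cells is measured; decreased signal marks ROR gamma inhibition. Fusion expression is induced by 700 uM copper sulfate for 20 hr.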
On the % scale 0 is the no-effect control and ±100 the full control effect; potency means the concentration at half of the fitted maximal effect.

Activity change, negative = inhibition, inactive:
Cc1noc(C)c1C(=O)OCC(=O)/C=C1\N(C)c2ccccc2C1(C)C 7.06%
O=C(/C=C/c1ccccc1)Nc1nnc(SCC(=O)c2ccc3ccccc3c2)s1 -1.4%
O=C(NC1CCN(S(=O)(=O)c2ccc(F)cc2)CC1)c1ccccc1 -28.7%
COC(=O)c1ccc(C(=O)OC)c(NC(=S)N2CCN(c3cc(Cl)ccc3C)CC2)c1 -19.9%
COC1=C(N2CCOCC2)C(=O)c2ccccc2C1=O 4.55%
O=c1ccc(-c2ccc(S(=O)(=O)Nc3ccccc3)o2)n[nH]1 -24.5%
CC(OC(=O)c1ccc2noc(-c3ccccc3)c2c1)C(N)=O (centres undefined) 29.6%
CC1C(=O)N(Cc2ccccc2)c2ccccc2N1C(=O)c1ccccc1 (centres undefined) 8.29%
CC1(C)C(C=C(Cl)Cl)C1C(=O)NC(O)C(=O)c1ccccc1 (centres undefined) 2.63%
O=C(CSc1nc2ccccc2s1)Nc1ccc(C(=O)O)cc1 12.8%
CCOc1ccc(N(C(=O)c2snc(C(N)=O)c2N)C(C(=O)NCC2CCCO2)c2c[nH]c3ccccc23)cc1 (centres undefined) 24.7%
CC1(c2ccc3ccccc3c2)NC(=O)N(CC(N)=O)C1=O (centres undefined) -5.53%
Nc1nc(-c2ccccc2)cc(-c2ccccc2)n1 -7.58%
COCn1c(COc2ccccc2)nc2ccccc21 -18.9%
Cc1[nH]c2ccccc2c1/C=N\NC(=O)Cn1nnc(-c2ccccc2)n1 7.95% [at 10 µM]
COc1ccc(OC)c(NC(=O)c2cccc(S(=O)(=O)N3CCN(C(C)=O)CC3)c2)c1 -2.46%
O=c1cc(Cl)c2ccccc2n1-c1ccccc1 2.4%
CSCCC(Nc1nc2ccccc2s1)C(=O)O (centres undefined) -22.4%
Cc1ccc(C)c(S(=O)(=O)N2CCCOC2CNC(=O)C(=O)NC2CCCCC2)c1 (centres undefined) -12.7%
O=C(CCN1C(=O)[C@@H]2Cc3ccccc3CN2C1=O)NCc1ccccc1 -16.9%
O=C1c2ccccc2S(=O)(=O)N1Cc1c(F)cccc1Cl 14.6%
O=C(c1ccccc1)N1CCC(CC2CC(c3ccc(Cl)cc3)=NO2)(C(=O)NCC2CCCCC2)CC1 (centres undefined) 40.6%
COc1cc2c(cc1OC)/C(=C/C(=O)c1ccc(NC(C)=O)cc1)NCC2 -26.3%
O=C(/C=C/c1ccc(F)cc1)NCCNC(=O)/C=C/c1ccc(F)cc1 29.2%
CCCNC(=O)CCc1c(C)nc2c(c(C)nn2-c2ccccc2)c1C 2.6%
NS(=O)(=O)c1ccc(CCNC(=S)Nc2ccc(S(N)(=O)=O)cc2)cc1 -1.74%
CC(=O)Nc1ccc(NC(=O)COc2ccc(-c3ccccc3)cc2)cc1 -2.09%
Cc1cccc(OCC(O)Cn2c(N3CCCCC3)nc3c2c(=O)[nH]c(=O)n3C)c1 (centres undefined) -5.74%
CC(C)(C)OC(=O)N1CCC(C(=O)NNC(=O)c2ccc(Cl)cc2Cl)CC1 -7.57%
CCC1OC(c2ccc([N+](=O)[O-])cc2)=Nc2ccccc21 (centres undefined) 19.1%
Cc1ccc2c(c1)c1ncn(Cc3ccc(F)cc3)c(=O)c1n2C -40.6%
C=CCN1CN(S(=O)(=O)c2ccc(OC)cc2)c2nc3ccccc3nc21 14.6%
N#Cc1c(-c2ccccc2)nc(SCc2ccc([N+](=O)[O-])cc2)[nH]c1=O 1%
CCOC(=O)[C@@H]1[C@H]2COc3cc(OC)ccc3[C@H]2N2C(=O)N(c3ccc(F)cc3)C(=O)[C@]12C 23.9%
COc1ccc(C)cc1NC(=O)NCCCCc1ccccc1 33.6%
CN1CCN(S(=O)(=O)c2ccc(NC(=S)NC(=O)C3CC3)cc2)CC1 -18.3%
CCOc1ccccc1N=C1NC(=O)CS1 -3.07%
CCOc1cc(C2C(C(=O)c3ccco3)=C(O)C(=O)N2Cc2ccccc2)ccc1O (centres undefined) -17.1%
COc1ncnc2sc3c(c12)CCCC3 -11.1%
O=C(CNC(=O)c1ccc(Br)o1)Nc1ccccc1 -27.4%
CCOC(=O)N1CCC(N2Cc3cccc(C(=O)Nc4ccc(S(=O)(=O)N(CC)CC)cc4)c3C2=O)CC1 -9.07%
COc1ccc(C(=O)CCc2ccccc2O)c(OC)c1 3.95% [at 1.91 µM]
O=C(NCCc1ccc(Cl)cc1)C1CCCN1C(=O)NCc1ccccc1 (centres undefined) 0.783%
Cc1ccc(S(=O)(=O)NCC(=O)N2CCOCCOCCOCCOCC2)cc1 -12.4%
COc1ccc(C(=O)N[C@H](C(=O)NCc2ccccc2)C(C)C)cc1 -13.3%
O=C(/C=C/c1ccco1)Nc1cccc(-c2nc3ccccc3[nH]2)c1 23.4%
COc1ccc(/C=C/c2c(-c3cccc(C)c3)oc3ccc(-c4ccc5c(c4)OCO5)cc23)cc1 -3.64%
O=C(CN1C(=O)c2cccnc2Oc2ccc(Cl)cc21)Nc1ccc(F)cc1 7.92%
C=CCn1c(CNS(=O)(=O)c2ccc(Br)cc2)nnc1SC 2.64%
Fc1cc(Br)ccc1NC(=S)Nc1cccnc1 -9.91%
CCOc1ccc(OCc2ccc(C(=O)N(C)c3ccccc3)o2)cc1 41.7%
O=C(CN1CCN(c2ccccn2)CC1)Nc1ccc(Br)cc1 6%
Cc1c(C=O)c2ccccc2n1CCOc1ccccc1 77.1%
COc1ccc(COC(=O)c2ccc(Cl)c(S(=O)(=O)N3CCOCC3)c2)cc1F -12.6%
CC(C)(C)c1ccc(C(CC(=O)O)NS(=O)(=O)Cc2ccccc2)cc1 (centres undefined) 14.4%
CN(CCC1CCOCC1)C(=O)CC1C(=O)NCCN1Cc1cccc(F)c1 (centres undefined) 5.46%
CCSc1ncc(Cl)c(C(=O)Nc2cc(C)ccc2C)n1 13.3%
C[n+]1ccc(C(=O)NCc2ccccc2)cc1 -17.6%

Potency, active:
COCCNc1nc(-n2nc(C)cc2C)nc2sc3c(c12)CCCC3 0.562 µM
CCCCn1c(=S)[nH]c2cc(S(=O)(=O)N3CCCCC3)ccc21 11.2 µM
S=C1NC(c2ccccc2)=NCN1c1ccc(Br)cc1 8.91 µM
O=C(NCCCN1CCOCC1)c1cc(-c2ccc(Cl)cc2)on1 11.2 µM
O=C(Nc1nc(-c2ccc(-c3ccccc3)cc2)cs1)c1cnccn1 1.12 µM
Cc1[nH]n(-c2ccccc2)c(=O)c1/C=N/NC(=O)c1ccoc1C 0.251 µM
COc1cccc(-c2nnc(NC(=O)c3ccc(S(=O)(=O)N(CC(C)C)CC(C)C)cc3)o2)c1 0.282 µM
C=C(Br)Cn1c(CCCC)nc2ccccc21 15.8 µM
Cc1ccsc1C(=O)OCC(=O)c1cc(C)n(CC2CCCO2)c1C (centres undefined) 3.98 µM
Cc1cnc(NC(=O)c2ccc(Cl)nc2)s1 15.8 µM
C=CS(=O)c1sc(Cl)c(N2CCOCC2)c1[N+](=O)[O-] (centres undefined) 4.47 µM
COc1ccc(/C=C/C2=CC(C)(C)NC(=S)N2)c(OC)c1 1.26 µM
CC(C)CC(=O)NC(=S)NNC(=O)c1cccc([N+](=O)[O-])c1 12.6 µM
CCOc1cc(NC(=S)NCc2ccco2)c(OCC)cc1NC(=O)c1ccco1 1.12 µM
Cc1cccc(C(=O)Nc2ccc(CC(=O)O)cc2)c1 7.94 µM
COc1cc(OC)cc(C(=O)Nc2ccc(-c3nc4ccccc4o3)c(O)c2)c1 11.2 µM
